Measured values taken from PubChem BioAssay (EPA / NIEHS).
Inconclusive results are not listed. Calls of active or inactive are those of the source. Rule for the calls, unless noted: active = hit-call score of the fitted dose curve at least 0.9, where 1 is the maximum; inactive = score below 0.9.

Assays:
[1] = target: Aryl hydrocarbon receptor (Homo sapiens) (UniProt P35869); assay: ATG_Ahr_CIS: Attagene CIS-FACTORIAL HepG2 Assay for human Aryl Hydrocarbon Receptor (Ahr) (AID 2282930); conditions: HepG2 AhR cis-factorial reporter transcription; actives raise or lower the signal
Procedure, shortened: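 Read-out: reporter mRNA quantified by RT-PCR with fluorescent primer extension and capillary electrophoresis. Human HepG2 liver cells carried transfected cis-promoter reporter units and were exposed to chemical for 24 h; gain or loss fitted relative to DMSO.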

[2] = ATG_AP_1_CIS: Attagene CIS-FACTORIAL HepG2 Assay for human Activator Protein 1 (AP-1) (AID 2282931); conditions: HepG2 Attagene cis-factorial AP-1 reporter mRNA; actives raise or lower the signal
Procedure, shortened: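 HepG2 cells transiently transfected with cis-element-driven multiplex reporter units; 24 h compound exposure. Reporter mRNA quantified by RT-PCR, FAM-labelled fragments resolved by capillary electrophoresis; bidirectional fit versus DMSO baseline.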

[3] = target: Paired box protein Pax-6 (Homo sapiens) (UniProt P26367); assay: ATG_Pax6_CIS: Attagene CIS-FACTORIAL HepG2 Assay for human Paired Box 6 (PAX6) (AID 2282956); conditions: HepG2 CIS-FACTORIAL PAX6 reporter transcription, RNA readout; actives raise or lower the signal
Procedure, shortened: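 After twenty-four hours of chemical exposure, transfected HepG2 cells are harvested for RNA. Cis-promoter reporter transcripts are amplified, fluorescently labelled and sized by capillary electrophoresis, with gain and loss of signal scored against DMSO.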

[4] = ATG_TAL_CIS: Attagene CIS-FACTORIAL HepG2 Assay for human TAL Basal Promoter (AID 2282966); conditions: HepG2 Attagene cis-factorial TAL promoter reporter; actives raise or lower the signal;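 note: background control endpoint measuring basal TAL promoter reporter mRNA not a specific factor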
Procedure, shortened: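 RT-PCR plus capillary electrophoresis quantifies reporter mRNA induction in transiently transfected HepG2 cells after 24 h chemical treatment. DMSO serves as negative control and baseline for bidirectional fitting.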

[5] = ATG_TGFb_CIS: Attagene CIS-FACTORIAL HepG2 Assay for human Transforming Growth Factor (TGF) (AID 2282967); conditions: HepG2 Attagene CIS TGFb reporter, mRNA transcription; actives raise or lower the signal
Procedure, shortened: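 Endogenous TGFB1-linked transcription factor activity read as reporter mRNA via RT-PCR and capillary electrophoresis, 24 h after dosing transiently transfected HepG2 cells. Gain or loss of signal fitted relative to DMSO.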

[6] = ATG_VDRE_CIS: Attagene CIS-FACTORIAL HepG2 Assay for human Vitamin D Receptor Element (VDRE) (AID 2282968); conditions: HepG2 VDRE cis-reporter transcription, actives raise or lower the signal
Procedure, shortened: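 Cell-based multiplexed reporter format in human liver HepG2 cells, 24 h post-dose. Fluorescence from capillary electrophoresis of reporter cDNA gives the signal, with DMSO as negative control and baseline.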

[7] = target: X-box-binding protein 1 (Homo sapiens) (UniProt P17861); assay: ATG_Xbp1_CIS: Attagene CIS-FACTORIAL HepG2 Assay for human X-box Binding Protein 1 (XBP1) (AID 2282972); conditions: HepG2 XBP1 cis-element reporter, Attagene multiplex; actives raise or lower the signal
Procedure, shortened: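 After a 24-hour chemical exposure of HepG2 cells carrying cis-regulated reporters, reporter mRNA levels are assessed. Quantification uses RT-PCR, 6-FAM labelling and capillary electrophoresis. Gain- or loss-of-signal is fitted against DMSO.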

[8] = ATG_M_32_TRANS: Attagene TRANS-FACTORIAL HepG2 Assay for M32 Transcription Factor (Internal Marker) (AID 2282984; active = hit-call score of the fitted dose curve at least 0.9, where 1 is the maximum;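 note: transcript level of a background control reporter unit measured by RT-PCR and capillary electrophoresis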); conditions: HepG2 Attagene TRANS M32 internal marker reporter
Procedure, shortened: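 Capillary electrophoresis of 6-FAM-labelled reporter fragments gives the signal; data fitted for gain over DMSO negative control. Source: HepG2 cells bearing transient multiple reporter transcription units, 24 h exposure.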

[9] = ATG_NFI_CIS: Attagene CIS-FACTORIAL HepG2 Assay for human Nuclear Factor I (NFI) (AID 2282989); conditions: HepG2 cis-regulatory reporter, NFI response element transcription; actives raise or lower the signal
Procedure, shortened: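 Reporter transcripts were measured by RT-PCR with fluorescent primer extension and capillary electrophoresis 24 h post-treatment. HepG2 cells carried transiently transfected cis-regulated reporter constructs reporting endogenous factor activity; gain or loss fitted against DMSO baseline.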

[10] = target: Myc proto-oncogene protein (Homo sapiens) (UniProt P01106); assay: ATG_Myc_CIS: Attagene CIS-FACTORIAL HepG2 Assay for human Myelocytomatosis (Myc) Proto-Oncogene Transcription Factor (AID 2282990); conditions: HepG2, Attagene cis-reporter transcription factor activity; actives raise or lower the signal
Procedure, shortened: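 Read-out: fluorescent reporter mRNA fragments resolved by capillary electrophoresis after RT-PCR. Human HepG2 liver cells carried transfected cis-element reporter units and were dosed for 24 h. Gain or loss of signal fitted relative to DMSO baseline.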

[11] = ATG_NF_kB_CIS: Attagene CIS-FACTORIAL HepG2 Assay for human Nuclear Factor Kappa B (NF-kB) (AID 2282991); conditions: HepG2 Attagene cis-factorial NF-kB reporter mRNA; actives raise or lower the signal
Procedure, shortened: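 HepG2 cells transiently transfected with multiplexed cis-element reporter units measuring endogenous transcription factor activity; reporter mRNA read 24 h after dosing by RT-PCR, fluorescent labelling, HpaI digestion and capillary electrophoresis. Bidirectional fit against DMSO baseline.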

[12] = ATG_NRF2_ARE_CIS: Attagene CIS-FACTORIAL HepG2 Assay for human Nuclear Factor Erythroid 2 Related Factor 2 (NFR2) response to Antioxidant Response Elements (ARE) (AID 2282992); conditions: HepG2 Attagene ARE/NRF2 reporter, transcription factor activity; actives raise or lower the signal;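 for AC50: reporter mRNA level measured by RT-PCR and capillary electrophoresis fluorescence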
Procedure, shortened: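 Cis-factorial assay: transfected HepG2 reporter library, 24 h dosing, mRNA readout via RT-PCR/CE; DMSO-referenced bidirectional analysis.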

[13] = ATG_Oct_MLP_CIS: Attagene CIS-FACTORIAL HepG2 Assay for human Octamer-Binding Transcription Factor (Oct) (AID 2282993); conditions: HepG2 Attagene cis-factorial Oct reporter, mRNA; actives raise or lower the signal
Procedure, shortened: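 Readout is reporter transcript level from RT-PCR with fluorescent primer extension and capillary electrophoresis, fitted in both directions against DMSO. Transfected HepG2 reporter units report endogenous factor activity after 24 h dosing.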

[14] = target: Peroxisome proliferator-activated receptor gamma (Homo sapiens) (UniProt P37231); assay: ATG_PPARg_TRANS: Attagene TRANS-FACTORIAL HepG2 Assay for human Peroxisome Proliferator-activated Receptor-gamma (PPARg) (AID 2283007; active = hit-call score of the fitted dose curve at least 0.9, where 1 is the maximum)
Procedure, shortened: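 HepG2 cells transiently transfected with multiplexed GAL4-UAS reporter units and exogenous chimeric NR-Gal4 proteins; reporter mRNA quantified after 24 h compound exposure by RT-PCR, fluorescent labelling, HpaI digestion and capillary electrophoresis; gain-of-signal fitted versus DMSO baseline.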

[15] = target: Nuclear receptor subfamily 1 group I member 2 (Homo sapiens) (UniProt O75469); assay: ATG_PXR_TRANS: Attagene TRANS-FACTORIAL HepG2 Assay for human Pregnane X Receptor (PXR) (AID 2283008; active = hit-call score of the fitted dose curve at least 0.9, where 1 is the maximum)
Procedure, shortened: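 Fluorescence intensity of FAM-labelled, HpaI-digested reporter amplicons, separated by capillary electrophoresis, quantifies induction. HepG2 cells with PXR-Gal4 trans-reporter system were exposed 24 h; DMSO defines baseline.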

[16] = ATG_RORE_CIS: Attagene CIS-FACTORIAL HepG2 Assay for human RAR-related Orphan Receptor Element (RORE) (AID 2282959); conditions: HepG2 Attagene cis-factorial RORE reporter, mRNA; actives raise or lower the signal
Procedure, shortened: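 HepG2 cells transiently transfected with multiple cis-element reporter transcription units, exposed to chemical for 24 h. Reporter mRNA quantified by RT-PCR, 6-FAM primer-extension labeling, HpaI digestion and capillary electrophoresis; bidirectional fit versus DMSO baseline.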

[17] = ATG_XTT_Cytotoxicity: Cytotoxicity Assessment in the Attagene TRANS-FACTORIAL HepG2 Assay (AID 2283584; active = hit-call score of the fitted dose curve at least 0.9, where 1 is the maximum)
Procedure, shortened: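 Viability endpoint from XTT after 24 h chemical exposure of reporter-transfected human HepG2 liver cells; signal loss fitted relative to DMSO negative control.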

[18] = target: Cellular tumor antigen p53 (Homo sapiens) (UniProt P04637); assay: ATG_p53_CIS: Attagene CIS-FACTORIAL HepG2 Assay for human p53 Transcription Factor (AID 2282994); conditions: HepG2 p53 cis-element reporter, Attagene mRNA; actives raise or lower the signal
Procedure, shortened: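 Using HepG2 hepatoma cells carrying cis-acting multiplexed reporters, mRNA induction is detected after a 24 h exposure. Gain- and loss-of-signal responses are fitted relative to DMSO-treated cells.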

[19] = ATG_BRE_CIS: Attagene CIS-FACTORIAL HepG2 Assay for human Bone Morphogenetic Protein (BMP) Response Element (BRE) (AID 2282933); conditions: HepG2 BMP response element reporter, Attagene transcription factor profiling; actives raise or lower the signal
Procedure, shortened: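 Endogenous transcription factor activity read in transiently transfected HepG2 cells after 24 h chemical exposure. Bidirectional curve fitting against DMSO; readout is reporter transcript level by RT-PCR with capillary electrophoresis of labelled products.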

[20] = ATG_GLI_CIS: Attagene CIS-FACTORIAL HepG2 Assay for human Zinc Finger Protein GLI1 (AID 2282945); conditions: HepG2, Attagene cis-factorial reporter mRNA, GLI element; actives raise or lower the signal
Procedure, shortened: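 Transiently transfected HepG2 cells report endogenous transcription factor activity via cis-element-driven reporter units. After 24 h compound exposure, reporter mRNA was measured by RT-PCR with capillary electrophoresis; bidirectional fitting against DMSO baseline.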

Measured: AC50

Cellular tumor antigen p53 (Homo sapiens), sequence (P04637 whole entry, looked up): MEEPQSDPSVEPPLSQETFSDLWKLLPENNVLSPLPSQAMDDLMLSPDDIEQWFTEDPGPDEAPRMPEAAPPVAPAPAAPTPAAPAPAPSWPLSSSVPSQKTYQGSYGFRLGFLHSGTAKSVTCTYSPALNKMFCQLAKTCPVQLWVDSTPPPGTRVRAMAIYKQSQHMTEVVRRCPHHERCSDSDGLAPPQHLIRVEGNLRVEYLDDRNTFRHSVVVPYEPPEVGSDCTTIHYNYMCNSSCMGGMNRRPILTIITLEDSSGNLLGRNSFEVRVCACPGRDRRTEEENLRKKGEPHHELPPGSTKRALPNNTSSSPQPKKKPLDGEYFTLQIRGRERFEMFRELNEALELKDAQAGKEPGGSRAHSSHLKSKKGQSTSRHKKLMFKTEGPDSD
Aryl hydrocarbon receptor (Homo sapiens), sequence (P35869 whole entry, looked up): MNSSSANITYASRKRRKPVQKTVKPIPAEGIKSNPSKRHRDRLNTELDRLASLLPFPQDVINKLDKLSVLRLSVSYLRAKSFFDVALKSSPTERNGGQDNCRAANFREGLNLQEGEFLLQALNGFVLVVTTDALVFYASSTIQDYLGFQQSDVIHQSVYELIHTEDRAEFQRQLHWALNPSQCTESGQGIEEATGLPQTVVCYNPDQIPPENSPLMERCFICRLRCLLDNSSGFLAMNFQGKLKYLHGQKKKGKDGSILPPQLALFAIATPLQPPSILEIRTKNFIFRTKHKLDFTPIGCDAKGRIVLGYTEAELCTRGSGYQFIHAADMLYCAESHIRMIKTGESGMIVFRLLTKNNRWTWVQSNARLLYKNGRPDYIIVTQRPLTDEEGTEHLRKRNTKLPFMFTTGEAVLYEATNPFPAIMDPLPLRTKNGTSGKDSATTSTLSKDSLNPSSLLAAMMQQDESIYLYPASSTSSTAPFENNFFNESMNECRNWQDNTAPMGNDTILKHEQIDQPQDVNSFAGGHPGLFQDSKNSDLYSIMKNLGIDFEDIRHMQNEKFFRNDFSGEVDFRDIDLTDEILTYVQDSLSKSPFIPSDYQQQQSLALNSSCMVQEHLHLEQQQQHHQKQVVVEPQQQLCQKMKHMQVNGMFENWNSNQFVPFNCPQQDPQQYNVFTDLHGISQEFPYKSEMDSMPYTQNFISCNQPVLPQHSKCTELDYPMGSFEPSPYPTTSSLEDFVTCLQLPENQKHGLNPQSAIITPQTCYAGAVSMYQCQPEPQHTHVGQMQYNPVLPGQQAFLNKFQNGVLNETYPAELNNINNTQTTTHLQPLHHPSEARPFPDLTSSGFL
Myc proto-oncogene protein (Homo sapiens), sequence (P01106 whole entry, looked up, the tested form may be a part): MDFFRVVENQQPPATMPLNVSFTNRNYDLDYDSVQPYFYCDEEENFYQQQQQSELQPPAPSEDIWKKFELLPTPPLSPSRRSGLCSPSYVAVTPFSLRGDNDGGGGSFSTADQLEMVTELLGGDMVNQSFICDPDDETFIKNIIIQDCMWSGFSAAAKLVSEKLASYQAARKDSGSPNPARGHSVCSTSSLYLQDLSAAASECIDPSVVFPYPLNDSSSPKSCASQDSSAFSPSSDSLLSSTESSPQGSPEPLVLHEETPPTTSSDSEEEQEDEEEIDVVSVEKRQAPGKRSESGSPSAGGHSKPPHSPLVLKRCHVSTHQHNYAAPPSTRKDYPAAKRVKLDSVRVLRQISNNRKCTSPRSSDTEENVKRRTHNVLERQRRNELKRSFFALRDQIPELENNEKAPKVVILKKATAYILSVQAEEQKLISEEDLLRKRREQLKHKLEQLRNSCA
Peroxisome proliferator-activated receptor gamma (Homo sapiens), sequence (P37231 whole entry, looked up, the tested form may be a part): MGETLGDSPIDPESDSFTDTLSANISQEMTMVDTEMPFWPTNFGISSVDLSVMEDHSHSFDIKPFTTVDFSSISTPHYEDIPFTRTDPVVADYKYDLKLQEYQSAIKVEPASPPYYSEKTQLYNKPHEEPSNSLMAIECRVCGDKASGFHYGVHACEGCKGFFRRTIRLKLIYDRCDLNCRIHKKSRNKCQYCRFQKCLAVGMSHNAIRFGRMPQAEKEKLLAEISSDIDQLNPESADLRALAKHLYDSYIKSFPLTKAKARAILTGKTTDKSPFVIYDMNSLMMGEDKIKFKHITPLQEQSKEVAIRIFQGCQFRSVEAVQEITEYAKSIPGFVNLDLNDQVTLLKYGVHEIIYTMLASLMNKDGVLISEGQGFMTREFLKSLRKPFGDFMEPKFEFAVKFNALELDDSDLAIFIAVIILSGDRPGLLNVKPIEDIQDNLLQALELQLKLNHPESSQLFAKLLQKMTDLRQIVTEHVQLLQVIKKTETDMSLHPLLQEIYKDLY
Paired box protein Pax-6 (Homo sapiens), sequence (P26367 whole entry, looked up): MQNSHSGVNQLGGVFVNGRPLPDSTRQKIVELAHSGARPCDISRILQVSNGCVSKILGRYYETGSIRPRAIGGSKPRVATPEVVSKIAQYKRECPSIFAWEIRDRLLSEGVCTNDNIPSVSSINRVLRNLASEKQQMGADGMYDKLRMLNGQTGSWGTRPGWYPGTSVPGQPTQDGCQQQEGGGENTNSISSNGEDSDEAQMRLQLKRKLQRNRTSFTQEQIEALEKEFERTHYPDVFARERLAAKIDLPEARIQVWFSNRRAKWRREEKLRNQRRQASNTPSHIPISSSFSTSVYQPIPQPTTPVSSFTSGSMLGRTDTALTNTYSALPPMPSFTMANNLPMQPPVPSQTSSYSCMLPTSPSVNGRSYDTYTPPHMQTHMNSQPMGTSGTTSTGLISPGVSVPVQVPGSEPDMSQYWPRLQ
X-box-binding protein 1 (Homo sapiens), sequence (P17861 whole entry, looked up): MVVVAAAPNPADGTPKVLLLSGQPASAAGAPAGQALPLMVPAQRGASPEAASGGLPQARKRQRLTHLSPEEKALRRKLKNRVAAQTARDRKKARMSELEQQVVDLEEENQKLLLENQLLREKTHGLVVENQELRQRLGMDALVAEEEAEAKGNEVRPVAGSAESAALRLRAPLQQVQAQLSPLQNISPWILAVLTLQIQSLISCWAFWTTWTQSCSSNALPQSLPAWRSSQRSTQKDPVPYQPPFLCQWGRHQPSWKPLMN
Nuclear receptor subfamily 1 group I member 2 (Homo sapiens), sequence (O75469 whole entry, looked up, the tested form may be a part): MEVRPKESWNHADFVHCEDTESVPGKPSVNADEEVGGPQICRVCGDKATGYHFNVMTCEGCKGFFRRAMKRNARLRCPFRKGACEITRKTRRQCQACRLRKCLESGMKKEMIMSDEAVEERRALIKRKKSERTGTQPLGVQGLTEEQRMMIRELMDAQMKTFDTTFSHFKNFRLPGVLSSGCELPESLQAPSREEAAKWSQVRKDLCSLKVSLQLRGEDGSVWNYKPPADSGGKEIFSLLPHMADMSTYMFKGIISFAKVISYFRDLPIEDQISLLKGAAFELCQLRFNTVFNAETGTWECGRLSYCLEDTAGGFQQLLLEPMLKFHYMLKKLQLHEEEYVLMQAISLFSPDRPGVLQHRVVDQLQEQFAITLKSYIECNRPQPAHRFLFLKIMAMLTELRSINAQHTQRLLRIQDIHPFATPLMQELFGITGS

CCN(CC)C(=S)S
active: [2] 65.5 µM | [12] 27.8 µM | [14] 51.5 µM | [15] 3.68 µM
not listed: [16] | [17] | [18] | [19] | [20]
inactive: all other assays above

CCNCC
not listed: [8] | [11] | [15] | [18] | [19] | [20]
inactive: all other assays above

O=[N+]([O-])c1ccc(Cl)cc1
not listed: [14] | [15] | [19] | [20]
inactive: all other assays above

BrCBr
not listed: [2] | [3] | [11] | [14] | [15] | [20]
inactive: all other assays above

O=S(=O)(O)OOS(=O)(=O)O
not listed: [15] | [18] | [19]
inactive: all other assays above

C[N+](C)(C)CC(=O)[O-]
not listed: [2] | [6] | [8] | [11] | [14] | [15] | [18]
inactive: all other assays above

O=C1C=CC(=O)C=C1
active: [1] 2.15 µM | [2] 61.2 µM | [12] 57.4 µM
not listed: [5] | [6] | [19]
inactive: all other assays above

CC(Cc1ccc(C(C)(C)C)cc1)CN1C[C@@H](C)O[C@@H](C)C1 (some centres undefined)
active: [1] 33.4 µM | [2] 40.6 µM | [11] 21 µM | [12] 35.9 µM | [14] 21.7 µM | [15] 4.52 µM
not listed: [6] | [19]
inactive: all other assays above
